Reference: PMC7862700, “An all-to-all approach to the identification of sequence-specific readers for epigenetic DNA modifications on cytosine”

Columns and labels:
Experiment in all cases: DAPPL (digital affinity profiling via proximity ligation, sequencing); 10 mM Tris-HCl pH 7.5, 50 mM NaCl, 1 mM DTT, 4% glycerol, room temperature, 30 min; GST-TFs on glutathione beads, 16-mer random dsDNA library, 0.1% formaldehyde crosslink after washing; high values mean tight binding
Settings in all cases: protein: recombinant; tags: N-terminal GST; dsDNA, one strand shown
FEV = molecular target: T1, FEV (Homo sapiens, UniProt Q99581 1-238)
T1 sequence: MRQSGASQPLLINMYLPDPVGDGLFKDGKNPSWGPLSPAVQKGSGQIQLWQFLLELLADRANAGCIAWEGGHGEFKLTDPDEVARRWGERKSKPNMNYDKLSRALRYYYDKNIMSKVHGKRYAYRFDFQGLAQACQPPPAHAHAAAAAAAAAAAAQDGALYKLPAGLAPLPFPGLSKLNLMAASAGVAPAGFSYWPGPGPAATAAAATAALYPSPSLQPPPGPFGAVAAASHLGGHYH
Procedure, shortened: (§1)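 GST fusions of human transcription factors were expressed in yeast and captured with glutathione beads. Once given DNA barcodes and pooled alongside a tag-only sample, they were incubated for 30 min at room temperature with 200 nmole of a random double-stranded 16-mer DNA library in Tris/NaCl/DTT/glycerol buffer, then washed, crosslinked (0.1% formaldehyde), proximity-ligated, PCR-amplified and sequenced on an Illumina NextSeq500. The binding signal of each hexamer is its read frequency for a factor divided by its frequency for the tag-only sample.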

ETV5 = ETV5 (Homo sapiens, UniProt P41161 1-510)
Procedure, shortened: as §1

SPIC = molecular target: T2, SPIC (Homo sapiens, UniProt Q8N5J4 1-248)
T2 sequence: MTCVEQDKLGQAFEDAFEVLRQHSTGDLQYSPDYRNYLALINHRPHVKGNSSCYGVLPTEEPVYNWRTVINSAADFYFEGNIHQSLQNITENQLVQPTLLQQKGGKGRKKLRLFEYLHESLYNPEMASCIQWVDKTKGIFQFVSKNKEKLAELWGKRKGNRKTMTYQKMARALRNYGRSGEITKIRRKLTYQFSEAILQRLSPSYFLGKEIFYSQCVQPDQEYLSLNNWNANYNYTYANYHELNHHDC
Procedure, shortened: as §1

ELF4 = ELF4 (Homo sapiens, UniProt Q99607 1-663)
Procedure, shortened: as §1

ELK4 = molecular target: T3, ELK4 (Homo sapiens, UniProt P28324-2 1-405)
T3 sequence: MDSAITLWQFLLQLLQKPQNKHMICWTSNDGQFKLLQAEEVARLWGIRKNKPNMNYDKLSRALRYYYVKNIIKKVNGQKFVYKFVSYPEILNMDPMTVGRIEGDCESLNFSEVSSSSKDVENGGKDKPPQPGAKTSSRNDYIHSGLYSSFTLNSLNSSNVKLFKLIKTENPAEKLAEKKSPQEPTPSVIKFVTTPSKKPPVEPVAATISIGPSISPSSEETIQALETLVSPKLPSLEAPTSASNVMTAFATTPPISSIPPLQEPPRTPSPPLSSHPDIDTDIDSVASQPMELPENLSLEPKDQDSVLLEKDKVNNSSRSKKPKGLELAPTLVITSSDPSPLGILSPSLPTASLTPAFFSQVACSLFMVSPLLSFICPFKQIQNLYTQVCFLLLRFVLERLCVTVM
Procedure, shortened: as §1

ETV2 = molecular target: T4, ETV2 (Homo sapiens, UniProt O00321 1-342)
T4 sequence: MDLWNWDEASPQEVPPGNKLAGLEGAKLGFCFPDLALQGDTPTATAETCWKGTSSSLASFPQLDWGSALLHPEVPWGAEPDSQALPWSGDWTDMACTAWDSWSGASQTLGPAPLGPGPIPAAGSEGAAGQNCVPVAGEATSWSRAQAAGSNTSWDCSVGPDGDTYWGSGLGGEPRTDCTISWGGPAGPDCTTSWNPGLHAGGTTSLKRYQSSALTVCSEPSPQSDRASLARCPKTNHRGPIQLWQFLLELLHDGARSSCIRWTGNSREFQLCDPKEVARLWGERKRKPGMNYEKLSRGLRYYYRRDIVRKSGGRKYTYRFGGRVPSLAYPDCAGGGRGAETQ
Procedure, shortened: as §1

ELF3 = molecular target: T5, ELF3 (Homo sapiens, UniProt P78545 1-371)
T5 sequence: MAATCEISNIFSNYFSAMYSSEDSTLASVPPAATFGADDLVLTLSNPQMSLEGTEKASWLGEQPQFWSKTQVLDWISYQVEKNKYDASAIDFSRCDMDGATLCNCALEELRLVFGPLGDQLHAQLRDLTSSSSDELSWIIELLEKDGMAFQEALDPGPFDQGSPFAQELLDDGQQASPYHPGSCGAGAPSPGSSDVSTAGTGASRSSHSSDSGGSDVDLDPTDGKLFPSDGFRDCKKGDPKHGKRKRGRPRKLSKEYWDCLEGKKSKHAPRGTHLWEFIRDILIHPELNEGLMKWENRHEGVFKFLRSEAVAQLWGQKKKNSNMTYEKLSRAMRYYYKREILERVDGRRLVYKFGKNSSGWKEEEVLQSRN
Procedure, shortened: as §1

ETV1 = ETV1 (Homo sapiens, UniProt P50549 1-477)
Procedure, shortened: as §1

ERF = molecular target: T6, ERF (Homo sapiens, UniProt P50548 1-548)
T6 sequence: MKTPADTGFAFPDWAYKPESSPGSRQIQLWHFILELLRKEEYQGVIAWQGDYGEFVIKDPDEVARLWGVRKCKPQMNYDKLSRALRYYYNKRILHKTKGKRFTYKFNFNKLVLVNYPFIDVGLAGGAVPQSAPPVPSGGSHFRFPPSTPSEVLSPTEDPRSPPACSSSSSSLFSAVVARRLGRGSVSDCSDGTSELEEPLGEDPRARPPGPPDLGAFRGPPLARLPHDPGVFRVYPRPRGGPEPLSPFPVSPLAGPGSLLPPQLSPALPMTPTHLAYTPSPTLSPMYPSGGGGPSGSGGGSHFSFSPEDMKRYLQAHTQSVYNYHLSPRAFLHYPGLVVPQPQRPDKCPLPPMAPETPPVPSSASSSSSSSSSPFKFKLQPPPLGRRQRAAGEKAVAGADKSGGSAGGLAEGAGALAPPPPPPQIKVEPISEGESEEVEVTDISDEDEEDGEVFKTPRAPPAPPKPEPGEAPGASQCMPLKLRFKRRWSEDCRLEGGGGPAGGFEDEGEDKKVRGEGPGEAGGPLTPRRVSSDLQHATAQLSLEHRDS
Procedure, shortened: as §1

ETV3L = molecular target: T7, ETV3L (Homo sapiens, UniProt Q6ZN32 1-361)
T7 sequence: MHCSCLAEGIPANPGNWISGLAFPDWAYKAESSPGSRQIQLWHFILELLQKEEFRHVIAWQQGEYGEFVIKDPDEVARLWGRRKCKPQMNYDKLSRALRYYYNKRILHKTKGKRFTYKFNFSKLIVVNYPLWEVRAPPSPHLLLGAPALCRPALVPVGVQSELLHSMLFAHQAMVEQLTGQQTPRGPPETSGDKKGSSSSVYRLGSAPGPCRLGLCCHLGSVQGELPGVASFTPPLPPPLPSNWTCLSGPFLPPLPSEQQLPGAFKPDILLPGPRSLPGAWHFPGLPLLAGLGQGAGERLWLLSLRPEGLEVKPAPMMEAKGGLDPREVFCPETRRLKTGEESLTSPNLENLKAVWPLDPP
Procedure, shortened: as §1

ETS2 = molecular target: T8, ETS2 (Homo sapiens, UniProt P15036 1-469)
T8 sequence: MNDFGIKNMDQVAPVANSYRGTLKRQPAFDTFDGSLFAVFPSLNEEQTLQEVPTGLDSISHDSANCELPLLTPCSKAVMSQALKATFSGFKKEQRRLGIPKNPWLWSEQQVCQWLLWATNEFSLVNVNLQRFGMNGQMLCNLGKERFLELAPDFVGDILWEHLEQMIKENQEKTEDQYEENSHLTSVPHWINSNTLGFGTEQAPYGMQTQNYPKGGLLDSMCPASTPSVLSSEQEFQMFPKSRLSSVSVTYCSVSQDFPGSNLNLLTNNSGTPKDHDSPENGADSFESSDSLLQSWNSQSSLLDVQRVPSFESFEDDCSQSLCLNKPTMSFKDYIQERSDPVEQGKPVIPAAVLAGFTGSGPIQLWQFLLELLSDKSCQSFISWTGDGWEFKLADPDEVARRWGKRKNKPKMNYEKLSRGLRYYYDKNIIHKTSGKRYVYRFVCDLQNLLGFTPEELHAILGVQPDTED
Procedure, shortened: as §1

SPDEF = molecular target: T9, SPDEF (Homo sapiens, UniProt O95238 1-335)
T9 sequence: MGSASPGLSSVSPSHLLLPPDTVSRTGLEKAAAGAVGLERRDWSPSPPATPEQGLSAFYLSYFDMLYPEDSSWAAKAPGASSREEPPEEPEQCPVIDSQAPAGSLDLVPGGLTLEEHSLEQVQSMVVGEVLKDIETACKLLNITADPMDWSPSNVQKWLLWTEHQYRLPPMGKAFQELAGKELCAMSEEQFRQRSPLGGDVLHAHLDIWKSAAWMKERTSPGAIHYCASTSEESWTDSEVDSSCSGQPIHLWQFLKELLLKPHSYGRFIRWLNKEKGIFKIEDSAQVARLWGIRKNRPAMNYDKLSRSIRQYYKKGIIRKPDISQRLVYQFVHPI
Procedure, shortened: as §1

ETV7 = molecular target: T10, ETV7 (Homo sapiens, UniProt Q9Y603 1-341)
T10 sequence: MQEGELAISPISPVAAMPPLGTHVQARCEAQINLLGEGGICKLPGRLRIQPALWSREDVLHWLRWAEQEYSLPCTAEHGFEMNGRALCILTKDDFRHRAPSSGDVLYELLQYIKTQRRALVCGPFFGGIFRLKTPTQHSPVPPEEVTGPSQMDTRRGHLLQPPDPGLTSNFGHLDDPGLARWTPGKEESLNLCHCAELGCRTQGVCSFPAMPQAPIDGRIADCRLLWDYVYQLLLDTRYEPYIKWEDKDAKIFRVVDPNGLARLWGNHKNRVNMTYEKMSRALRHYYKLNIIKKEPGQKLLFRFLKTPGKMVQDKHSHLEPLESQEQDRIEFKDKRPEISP
Procedure, shortened: as §1

ELF5 = molecular target: T11, ELF5 (Homo sapiens, UniProt Q9UKW6-2 1-255)
T11 sequence: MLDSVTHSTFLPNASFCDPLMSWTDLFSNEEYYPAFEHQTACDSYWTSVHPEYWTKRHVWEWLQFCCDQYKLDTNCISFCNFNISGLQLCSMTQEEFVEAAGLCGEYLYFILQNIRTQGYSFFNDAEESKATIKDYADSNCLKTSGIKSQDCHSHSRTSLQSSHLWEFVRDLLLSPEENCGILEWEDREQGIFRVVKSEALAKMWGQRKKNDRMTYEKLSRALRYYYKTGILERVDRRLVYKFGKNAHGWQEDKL
Procedure, shortened: as §1

ETV3 = molecular target: T12, ETV3 (Homo sapiens, UniProt P41162-2 1-143)
T12 sequence: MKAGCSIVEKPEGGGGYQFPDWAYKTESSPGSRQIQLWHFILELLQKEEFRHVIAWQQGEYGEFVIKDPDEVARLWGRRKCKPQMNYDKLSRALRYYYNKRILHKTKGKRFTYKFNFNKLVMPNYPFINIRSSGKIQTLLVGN
Procedure, shortened: as §1

ETV6 = ETV6 (Homo sapiens, UniProt P41212 1-452)
Procedure, shortened: as §1

Chain of ETV6 (P41212 whole entry): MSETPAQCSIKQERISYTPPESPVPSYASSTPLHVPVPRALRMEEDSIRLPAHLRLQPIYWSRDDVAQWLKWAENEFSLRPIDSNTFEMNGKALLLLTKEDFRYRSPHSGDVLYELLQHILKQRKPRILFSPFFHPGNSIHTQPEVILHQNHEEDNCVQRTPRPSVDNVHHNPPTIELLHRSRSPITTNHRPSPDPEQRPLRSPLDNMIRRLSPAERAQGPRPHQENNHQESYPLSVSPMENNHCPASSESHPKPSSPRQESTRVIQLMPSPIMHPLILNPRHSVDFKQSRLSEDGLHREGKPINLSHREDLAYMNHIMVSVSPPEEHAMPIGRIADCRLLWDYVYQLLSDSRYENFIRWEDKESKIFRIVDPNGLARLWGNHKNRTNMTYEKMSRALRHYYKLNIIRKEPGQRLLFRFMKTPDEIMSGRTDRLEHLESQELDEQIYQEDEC
Chain of ETV5 (P41161 whole entry): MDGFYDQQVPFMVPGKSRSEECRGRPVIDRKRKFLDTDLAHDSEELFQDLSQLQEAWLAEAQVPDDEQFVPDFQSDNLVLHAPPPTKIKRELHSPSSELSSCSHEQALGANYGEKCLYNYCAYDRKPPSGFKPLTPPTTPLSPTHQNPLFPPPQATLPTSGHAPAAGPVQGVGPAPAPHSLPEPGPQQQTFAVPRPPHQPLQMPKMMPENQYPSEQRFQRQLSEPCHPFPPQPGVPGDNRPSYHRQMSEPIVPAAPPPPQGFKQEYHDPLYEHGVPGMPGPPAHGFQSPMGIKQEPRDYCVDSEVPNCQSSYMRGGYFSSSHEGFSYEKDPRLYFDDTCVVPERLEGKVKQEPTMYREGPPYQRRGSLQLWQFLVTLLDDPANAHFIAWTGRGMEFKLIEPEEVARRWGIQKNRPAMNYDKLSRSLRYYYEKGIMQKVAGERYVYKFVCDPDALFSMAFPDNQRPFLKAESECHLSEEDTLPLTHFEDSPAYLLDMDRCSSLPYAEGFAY
Chain of ELF4 (Q99607 whole entry): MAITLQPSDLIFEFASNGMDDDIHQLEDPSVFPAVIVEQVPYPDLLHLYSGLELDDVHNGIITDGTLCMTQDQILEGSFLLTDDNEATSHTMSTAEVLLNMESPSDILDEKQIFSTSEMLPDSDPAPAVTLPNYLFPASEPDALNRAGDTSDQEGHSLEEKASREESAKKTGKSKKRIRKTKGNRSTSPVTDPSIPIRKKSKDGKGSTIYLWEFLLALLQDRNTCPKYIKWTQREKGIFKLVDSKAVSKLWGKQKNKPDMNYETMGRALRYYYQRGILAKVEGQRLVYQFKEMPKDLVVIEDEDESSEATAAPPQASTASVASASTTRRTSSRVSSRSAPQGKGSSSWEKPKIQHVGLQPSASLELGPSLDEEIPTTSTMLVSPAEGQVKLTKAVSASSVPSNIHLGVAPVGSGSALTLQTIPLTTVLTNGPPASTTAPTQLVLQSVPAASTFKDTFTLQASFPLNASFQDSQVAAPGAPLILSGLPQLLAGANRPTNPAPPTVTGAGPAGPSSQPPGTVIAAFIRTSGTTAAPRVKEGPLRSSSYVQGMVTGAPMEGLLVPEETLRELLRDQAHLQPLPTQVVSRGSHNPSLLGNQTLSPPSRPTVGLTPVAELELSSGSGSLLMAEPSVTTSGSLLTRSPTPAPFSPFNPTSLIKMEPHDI
Chain of ETV1 (P50549 whole entry): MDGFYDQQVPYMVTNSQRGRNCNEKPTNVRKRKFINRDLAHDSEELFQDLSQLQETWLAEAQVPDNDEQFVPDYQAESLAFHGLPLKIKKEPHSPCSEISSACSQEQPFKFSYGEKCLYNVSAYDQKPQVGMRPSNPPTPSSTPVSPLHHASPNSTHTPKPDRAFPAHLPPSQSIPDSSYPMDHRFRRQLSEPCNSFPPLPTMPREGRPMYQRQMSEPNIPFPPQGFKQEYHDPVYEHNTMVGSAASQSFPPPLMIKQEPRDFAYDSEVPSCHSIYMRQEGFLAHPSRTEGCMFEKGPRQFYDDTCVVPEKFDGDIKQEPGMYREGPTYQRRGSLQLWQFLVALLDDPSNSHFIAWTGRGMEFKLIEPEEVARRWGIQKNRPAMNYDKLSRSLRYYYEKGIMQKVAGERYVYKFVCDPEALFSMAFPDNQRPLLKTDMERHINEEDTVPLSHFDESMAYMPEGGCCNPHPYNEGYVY

| Sequence | binding signal (FEV) | binding signal (ETV5) | binding signal (SPIC) | binding signal (ELF4) | binding signal (ELK4) | binding signal (ETV2) | binding signal (ELF3) | binding signal (ETV1) | binding signal (ERF) | binding signal (ETV3L) | binding signal (ETS2) | binding signal (SPDEF) | binding signal (ETV7) | binding signal (ELF5) | binding signal (ETV3) | binding signal (ETV6) |
| --- | --- | --- | --- | --- | --- | --- | --- | --- | --- | --- | --- | --- | --- | --- | --- | --- |
| CTGTCC | 1.19 fold enrichment (6-mer frequency, TF over GST control) | 1.41 fold enrichment (6-mer frequency, TF over GST control) | 1.13 fold enrichment (6-mer frequency, TF over GST control) | 1.28 fold enrichment (6-mer frequency, TF over GST control) | 1.24 fold enrichment (6-mer frequency, TF over GST control) | 1.2 fold enrichment (6-mer frequency, TF over GST control) | 1.17 fold enrichment (6-mer frequency, TF over GST control) | 1.4 fold enrichment (6-mer frequency, TF over GST control) | 1.28 fold enrichment (6-mer frequency, TF over GST control) | 1.13 fold enrichment (6-mer frequency, TF over GST control) | 1.33 fold enrichment (6-mer frequency, TF over GST control) | 1.27 fold enrichment (6-mer frequency, TF over GST control) | 1.28 fold enrichment (6-mer frequency, TF over GST control) | 1.3 fold enrichment (6-mer frequency, TF over GST control) | 1.14 fold enrichment (6-mer frequency, TF over GST control) | 1.26 fold enrichment (6-mer frequency, TF over GST control) |
| AACCAC | 1.2 fold enrichment (6-mer frequency, TF over GST control) | 1.17 fold enrichment (6-mer frequency, TF over GST control) | 1.25 fold enrichment (6-mer frequency, TF over GST control) | 1.26 fold enrichment (6-mer frequency, TF over GST control) | 1.26 fold enrichment (6-mer frequency, TF over GST control) | 1.05 fold enrichment (6-mer frequency, TF over GST control) | 1.21 fold enrichment (6-mer frequency, TF over GST control) | 1.17 fold enrichment (6-mer frequency, TF over GST control) | 1.18 fold enrichment (6-mer frequency, TF over GST control) | 1.16 fold enrichment (6-mer frequency, TF over GST control) | 1.14 fold enrichment (6-mer frequency, TF over GST control) | 1.08 fold enrichment (6-mer frequency, TF over GST control) | 1.03 fold enrichment (6-mer frequency, TF over GST control) | 1.13 fold enrichment (6-mer frequency, TF over GST control) | 1.17 fold enrichment (6-mer frequency, TF over GST control) | 1.19 fold enrichment (6-mer frequency, TF over GST control) |
| ACCCCC | 1.19 fold enrichment (6-mer frequency, TF over GST control) | 1.18 fold enrichment (6-mer frequency, TF over GST control) | 1.12 fold enrichment (6-mer frequency, TF over GST control) | 1.2 fold enrichment (6-mer frequency, TF over GST control) | 1.28 fold enrichment (6-mer frequency, TF over GST control) | 1.05 fold enrichment (6-mer frequency, TF over GST control) | 1.29 fold enrichment (6-mer frequency, TF over GST control) | 1 fold enrichment (6-mer frequency, TF over GST control) | 1.08 fold enrichment (6-mer frequency, TF over GST control) | 1.16 fold enrichment (6-mer frequency, TF over GST control) | 1.15 fold enrichment (6-mer frequency, TF over GST control) | 1.1 fold enrichment (6-mer frequency, TF over GST control) | 1.08 fold enrichment (6-mer frequency, TF over GST control) | 1.12 fold enrichment (6-mer frequency, TF over GST control) | 1.21 fold enrichment (6-mer frequency, TF over GST control) | 1.06 fold enrichment (6-mer frequency, TF over GST control) |
